GPR151 ag = activates the human receptor GPR151; Q8TDV0; PathHunter beta-arrestin GPR151 cells, luminescence; activation, % at 11.2 µM; 1% of 650,000 active; AID 1508602; in the data active means activation above about 4.9%;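 further: 0% = median of compound wells and 100% = cells with positive control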
TEAD-YAP inh = TEAD-YAP interaction inhibition; HEK-TIYL cells, TEAD-Gal4/YAP UAS-luciferase luminescence; 1.4% of 640,000 active; inhibition, % at 9.12 µM; in the data active means inhibition above about 32%;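 further: 0% = median of test compound wells and 100% = reference inhibitor wells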
MITF primary = inhibitors of human MITF | AlphaScreen MITF homodimerization, bead proximity signal | inhibition, % at 2.6 µM | 0.91% of 650,000 active | AID 1259374; in the data active means inhibition above about 50%;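 further: 0% = vehicle wells with protein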
FBW7 act = activators of human E3 ligase FBW7. Q969H0. AlphaScreen FBW7–phospho-cyclin E peptide binding, activator screen. normalized activity (activation), % at 26.1 µM. 0.13% of 650,000 active; in the data active means normalized activity above about 1.9%;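 further: purified mutant Fbw7 with reduced substrate affinity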
Target sequence (Q969H0 whole entry, looked up): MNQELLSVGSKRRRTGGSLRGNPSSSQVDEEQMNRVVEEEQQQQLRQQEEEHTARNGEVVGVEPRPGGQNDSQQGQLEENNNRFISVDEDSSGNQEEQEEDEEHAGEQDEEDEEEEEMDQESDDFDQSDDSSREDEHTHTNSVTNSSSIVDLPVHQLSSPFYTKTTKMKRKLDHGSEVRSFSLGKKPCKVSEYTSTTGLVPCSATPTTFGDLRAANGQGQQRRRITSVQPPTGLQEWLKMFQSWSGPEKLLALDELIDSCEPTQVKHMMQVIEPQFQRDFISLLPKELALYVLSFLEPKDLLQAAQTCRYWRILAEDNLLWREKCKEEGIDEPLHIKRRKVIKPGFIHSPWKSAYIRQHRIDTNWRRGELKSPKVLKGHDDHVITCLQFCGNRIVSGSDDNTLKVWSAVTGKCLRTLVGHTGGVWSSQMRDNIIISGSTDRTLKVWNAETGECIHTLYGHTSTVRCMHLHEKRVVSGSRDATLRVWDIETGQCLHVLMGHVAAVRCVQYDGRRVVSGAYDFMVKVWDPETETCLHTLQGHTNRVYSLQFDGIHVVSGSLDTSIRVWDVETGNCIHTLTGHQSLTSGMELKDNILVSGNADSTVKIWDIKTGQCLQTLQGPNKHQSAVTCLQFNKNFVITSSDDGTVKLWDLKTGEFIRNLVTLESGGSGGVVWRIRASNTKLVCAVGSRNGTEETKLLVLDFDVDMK
* = called active by the depositor; x = no result given. In the library only some 3.5% were active in any assay of this set; here they are far more common.

SMILES	GPR151 ag	TEAD-YAP inh	MITF primary	FBW7 act
Cc1ccc(C(C[N+](=O)[O-])c2c[nH]c3ccccc23)o1 (stereo unspecified)	-1.1	53.6*	-0.1	0.0
CCN(CC)c1ccc(/C=C2\SC(=S)N(CCCC(=O)O)C2=O)cc1	-0.7	92.5*	24.1	0.2
c1ccc(CNc2ccc3ncc(-c4ccc5c(c4)OCO5)n3n2)nc1	0.6	58.2*	6.5	0.1
Cc1[nH]c2ccccc2c1C(=O)/C(C#N)=C/c1ccc(N(C)CCO)cc1	0.6	38.3*	12.8	0.1
COc1ccc2c(c1)CC(c1nc3c(OCCN(C)C)cc(-c4cn[nH]c4)cc3s1)CO2 (stereo unspecified)	1.2	73.3*	47.2	-0.9
COc1ccc(-c2cncc3ccc(C(=O)NCc4ccncc4)nc23)cc1	-1.5	76.6*	13.7	-0.6
COc1ccc(NC(=O)c2nn(-c3ccccc3OC)c(=O)c3ccccc23)cc1OC	0.7	-1.6	17.7	0.3
COc1cc2c(cc1OC)C(C(=O)NCc1ccccn1)C(c1cccnc1)N(C)C2=O (stereo unspecified)	0.3	7.2	8.4	0.0
Cc1cc(Cl)ccc1OCC(=O)Nc1ccccn1	-0.7	67.4*	11.8	0.3
COc1cccc(C2NC(=O)NC(C)=C2C(=O)Nc2ccc(F)cc2)c1OC (stereo unspecified)	-1.8	42.5*	-16.4	0.1
Cc1ccc(-n2nc3c(c2NC(=O)c2cc([N+](=O)[O-])ccc2Cl)CSC3)cc1	-0.5	62.8*	5.3	-0.1
O=C(Nc1nnc(COc2ccc(C3CCCCC3)cc2)s1)C12CC3CC(CC(C3)C1)C2	-0.6	-10.4	26.3	1.9*
CCOC(=O)c1c(-c2ccc(OCC)cc2)csc1NC(=O)/C=C/C(=O)O	-0.6	48.2*	16.4	0.5
N#C/C(=C\c1cccc(Cl)c1)C(=O)NCc1ccccc1	-0.5	0.8	1.3	-0.1
COc1ccc(-c2nc3ccccc3c(=O)n2NCc2cccc(Oc3ccccc3)c2)cc1	-0.2	78.3*	0.2	-0.1
O=C(NCc1ccoc1)c1ccc(NC(=O)c2ccccc2Cl)cc1	0.1	8.2	-1.1	-0.2
COc1cncc(-c2cncc(-c3ccccc3N(C)C)n2)c1	0.7	36.3*	-0.9	0.1
Cc1ccccc1Nc1nc(Cl)c(C=O)s1	-0.4	39.9*	6.4	0.3
O=C1C(Cl)=C(N2CCN(C/C=C/c3ccccc3)CC2)C(=O)c2ccccc21	0.2	-5.8	12.8	-0.1
N#CC1=C(N)Oc2c(ccc3cccnc23)C1c1cccc([N+](=O)[O-])c1 (stereo unspecified)	0.8	48.6*	8.8	-0.4
O=S(=O)(NCc1ccccn1)c1ccc(Cc2ccc(S(=O)(=O)NCc3ccccn3)cc2)cc1	0.3	58.9*	8.2	-0.2
Cc1ccc2nc(-c3ccc4ccccc4c3)cn2c1	-6.5	94.4*	1.8	0.0
O=C(O)c1cc2c(ccc3ccccc32)o1	-0.9	-11.8	-4.9	0.0
Nc1ccc2oc(-c3cc(Cl)ccc3Cl)nc2c1	-1.3	22.3	20.4	0.8
COc1ccc(C2=N/C(=C/c3ccc(N(C)C)cc3)C(=O)O2)cc1Br	1.0	-2.6	4.7	0.0
SMILES	GPR151 ag	TEAD-YAP inh	MITF primary	FBW7 act
COc1ccc(-c2nc(Nc3cc(OC)c(OC)c(OC)c3)c3[nH]cnc3n2)cn1	-0.6	57.4*	12.2	0.3
O=C(NCc1cccnc1)/C(=C/c1ccc(-c2cccc(Cl)c2)o1)S(=O)(=O)c1ccccc1	0.3	52.9*	6.3	-0.1
COc1cc(Nc2cccc(C(=O)NCCN(C(C)C)C(C)C)n2)cc(OC)c1OC	1.5	-1.2	13.5	0.0
O=C(CCl)Nc1ccccc1N1CCCCCC1	-0.9	13.6	-3.4	0.0
O=C(OCCNC1=C(n2nnc3ccccc32)C(=O)c2ccccc2C1=O)c1ccccc1	-0.2	-6.4	7.2	-1.1
CCCC(=O)NC(c1cccc([N+](=O)[O-])c1)c1ccc2cccnc2c1O (stereo unspecified)	1.0	66.0*	30.5	-2.0
CCN(CC)c1ncnc2c1cnn2-c1cccc(C)c1	0.6	60.2*	3.5	0.0
Nc1ccc(OCc2ccccc2Cl)cc1	-1.3	72.4*	23.9	0.2
CN1C(=O)C(=Cc2ccccc2OCC(=O)O)C(=O)N(C)C1=S	1.3	5.9	72.1*	-0.3
CCN(c1ccccc1)S(=O)(=O)c1ccc(NC(=O)Nc2ccccc2)cc1	-0.3	17.8	2.7	0.2
c1ccc2c(c1)CCN(c1nc3ncnc(NCc4nc5ccccc5[nH]4)c3[nH]1)C2	-0.2	-3.5	5.3	-0.2
Cc1ccccc1-n1ncc2c(=O)n(CC(=O)Nc3ccc4c(c3)OCCO4)cnc21	-0.8	6.5	0.1	-0.2
Cc1ccc(OCC(=O)Nc2ccccn2)cc1	-1.2	82.8*	2.9	0.2
COc1ccc(C(Nc2cc(C)ccn2)c2ccc3cccnc3c2O)cc1OC (stereo unspecified)	-0.6	61.3*	27.9	-0.2
COc1cccc(C(=O)/C=C\Nc2ccc(OC)cc2OC)c1	-8.8	79.7*	0.6	-0.1
Nc1ccc2oc(-c3cc(I)ccc3Cl)nc2c1	-0.4	34.5*	12.7	0.5
O=C(Nc1cnn(C23CC4CC(CC(C4)C2)C3)c1)c1cnn2cc(Br)cnc12	-1.0	2.7	36.7	0.0
CCOc1cc(C2NC(=S)NC(C)=C2C(=O)NCc2ccccc2)ccc1OC (stereo unspecified)	-0.8	4.3	6.9	-0.2
COc1ccc(C(=O)NCc2ccccc2)cc1I	-0.5	-5.8	-3.0	0.1
COC(=O)c1ccccc1NC(=O)NNC(=O)c1ccncc1	-0.3	-2.7	-0.6	0.0
COc1cccc(CSc2nncn3c2cc2oc(C)cc23)c1	-0.7	-5.1	6.2	24.5*
COc1ccc(O)c(CN2CCN(Cc3ccccc3)C(CCO)C2)c1 (stereo unspecified)	-1.2	-7.0	0.2	0.0
CCCCOC(=O)c1cccc(NC(=O)c2ccc(C(C)(C)C)cc2)c1	1.2	52.1*	-7.1	0.1
COc1cccc(C2=NN3C(C2)c2cccc(OC)c2OC32CCCCC2)c1 (stereo unspecified)	-1.8	36.1*	3.1	-0.1
CCOc1ccc2nc(N3CCCCC3)sc2c1	-6.3	53.3*	3.2	0.0
O=C(Cn1ccc(C(F)(F)F)n1)N/N=C/c1ccc(O)c(O)c1O	0.2	0.4	65.2*	-1.2
NC(=O)c1ccc(-c2nc(NC3CC3)c3ncn(-c4ccccc4)c3n2)cc1	-3.2	35.6*	22.8	0.3
COc1ccc(CN2CCN(C3CCCC3)CC2)cc1Br	-0.8	2.2	23.1	-0.1
CCCN(CCC)c1nc(N)ncc1[N+](=O)[O-]	-1.2	59.0*	5.0	0.4
CCOC(=O)c1c(C)[nH]c2ccc(Oc3nc(OC)cc(OC)n3)cc12	1.6	41.1*	-2.6	0.2
